# This excerpt belongs to a sample that is enriched for hits.
# TbPYK inhibitor – qHTS of Trypanosoma Brucei Inhibitors; AID 624173, 2012; pyruvate kinase (Trypanosoma brucei), Q57TT1; 0.12% of 410,000 active; Potency, µM (highest dose often 76.8 µM), for the others: at the top dose activity, negative = inhibition, hits mostly inhibitors; TbPYK enzyme, Kinase-Glo Plus ATP luminescence, 45 min; further: potency means the concentration at half of the fitted maximal effect; on the % scale 0 is the no-effect control and ±100 the full control effect; nearly all actives have a fitted effect of over 50% in size
#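 Luminescence from Kinase-Glo Plus, added after a 45-minute room-temperature reaction, served as the end-point read-out. The enzyme and substrate were preincubated with compound before ADP (130 uM final) initiated turnover. Concentration-effect curves came from normalized qHTS data.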
# Shiga inhibitor – A qHTS for Small Molecule Inhibitors of Shiga Toxin; inhibition, % at 38.7 µM; 9.2% of 290,000 active; Vero cells, Shiga toxin protein synthesis inhibition reporter; AID 2315, 2010; in the data active means inhibition mostly above about 28%, no sharp cut-off; inactive means mostly below about 43%; further: 0% is about no effect
# CHX counter – Cycloheximide Counterscreen for Small Molecule Inhibitors of Shiga Toxin. cell reporter, cycloheximide protein synthesis inhibition counterscreen. max response, %. 12% of 300,000 active. AID 2314, 2010; in the data active means max response mostly above about 13%, no sharp cut-off; inactive means mostly below about 14%; further: read at 38.3 µM for the half of the compounds with a filed dose; 0% is about no effect
# LmPK inhibitor – qHTS Assay for Inhibitors of Leishmania Mexicana Pyruvate Kinase (LmPK). Q27686. purified LmPK, Kinase-Glo ATP luminescence, 1 h. Potency, µM (doses to about 57.5 µM), inactives show at the highest dose activity change, negative = inhibition, hits mostly inhibitors. 0.37% of 290,000 active. AID 1721, 2009; further: potency means the concentration at half of the fitted maximal effect; on the % scale 0 is the no-effect control and ±100 the full control effect
# Target sequence (Q27686 whole entry, looked up): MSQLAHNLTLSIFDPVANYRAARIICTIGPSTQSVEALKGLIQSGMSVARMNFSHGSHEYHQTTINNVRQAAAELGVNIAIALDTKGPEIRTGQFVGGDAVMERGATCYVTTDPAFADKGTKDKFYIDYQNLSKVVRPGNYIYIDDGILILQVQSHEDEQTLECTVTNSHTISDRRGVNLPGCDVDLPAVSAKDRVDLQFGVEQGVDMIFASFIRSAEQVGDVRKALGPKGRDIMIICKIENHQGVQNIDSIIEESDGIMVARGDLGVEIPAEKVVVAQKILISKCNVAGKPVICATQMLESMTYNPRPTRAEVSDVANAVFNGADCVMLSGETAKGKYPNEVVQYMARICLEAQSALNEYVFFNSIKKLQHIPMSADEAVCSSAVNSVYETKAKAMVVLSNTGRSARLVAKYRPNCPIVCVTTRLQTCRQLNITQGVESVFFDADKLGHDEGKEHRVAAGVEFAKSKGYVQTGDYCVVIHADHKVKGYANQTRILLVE
#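 Screened at intermediate enzyme activity to detect both inhibitors and activators: LmPK at 0.1 nM, with a 0.5 nM enzyme column as activation reference. PEP 0.5 mM, ADP 0.1 mM; ATP detected by luminescence after 1 h.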
# SARS PLpro yeast – qHTS of Yeast-based Assay for SARS-CoV PLP; S. cerevisiae expressing SARS-CoV PLpro, growth rescue; Potency, µM (series often up to 32.9 µM), without a hit: top-dose activity, positive = growth rescue, usual class: activators; 0.19% of 330,000 active; AID 485353, 2010; calls by dose curve; further: potency means the concentration at half of the fitted maximal effect; 0% is about no effect; nearly all actives have a fitted effect of over 55% in size
# NS1 inh – qHTS Assay for Inhibitors of Influenza NS1 Protein Function | Potency, µM (highest dose often 46.1 µM), inactives show top-dose activity, positive = more growth | 0.4% of 270,000 active | AID 2326, 2010; calls by dose curve; further: potency means the concentration at half of the fitted maximal effect; actives are rising curves; nearly all actives have a fitted effect of over 50% in size
#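 Compounds were scored for reversing the slow growth caused by influenza A NS1 in S. cerevisiae, measured by optical density at 600 nm. Assay medium contained 2% galactose at pH 6.0; NS1-free yeast of the same strain were the positive control.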
# Starred values were filed as active, the others as inactive; ? = inconclusive; . = no result shown; + = active, no number; [ ] = another dose, or the depositor's remark. Unless noted, the call rests on the fitted dose curve; in most records, active means well fitted curve in the direction sought with a large enough effect; inconclusive means small, poorly fitted or top-dose-only effect, or another doubt; inactive means no such curve, though single readings can be large; an effect the other way counts as inactive or inconclusive.
SMILES,TbPYK inhibitor,Shiga inhibitor,CHX counter,LmPK inhibitor,SARS PLpro yeast,NS1 inh
O=S(=O)(Nc1cccc(-n2cnnn2)c1)c1ccccc1F,-9%,8,-2,0%,-4%,7%
Cc1cc(C(=O)CSc2nc3ccccc3o2)c(C)n1C1CC1,1%,27*,53*,-1%,-21%,-29%
C=CCNC(=O)COc1ccc(Br)cc1Cl,-2%,56,33*,-6%,1%,-22%
CCc1ccc(NC(=O)CC2C(=O)N(c3ccccc3)C(=O)N2C(C)C)cc1 (configuration not stated),0%,.,.,.,.,.
Oc1cc2c(cc1O)C1c3ccc(O)c(O)c3OCC1(O)C2 (configuration not stated),10µM*,-15,-1,?,0%,0%
Oc1ccc(Cl)cc1C1=Nc2ccccc2N=C(c2ccco2)C1,-6%,21,-4,3%,-7%,10%
COc1ccc(NS(=O)(=O)c2cccc(NC(=O)CCS(=O)(=O)c3ccccc3)c2)cc1,3%,-12,-3,-1%,23%,-11%
Cc1cc(C)c(C(=O)CSc2nc3ccccc3c(=O)[nH]2)cc1C,5%,-2,-1,7%,-9%,.
COC(=O)c1ccc(OC(=O)/C=C/c2ccco2)cc1,-5%,36*,26*,-11%,2%,-8%
Cc1ccccc1CN1C2=NCCN2C(=O)C2=C1CCN(Cc1ccccc1)C2,.,.,.,.,.,6%
CCOC(=O)c1c(C)n(C)c2cc(CN(C)C)c(O)c(S(=O)(=O)c3ccccc3)c12,19%,36,23*,0%,-1%,1%
C[C@H]1[C@H](O)[C@@H](C)C=CC=CC=CC=CC=CC=CC=C[C@H](O[C@@H]2O[C@@H](C)[C@H](O)[C@@H](N)[C@@H]2O)C[C@@H]2O[C@](O)(C[C@@H](O)C[C@@H](O)[C@@H](O)CC[C@@H](O)C[C@@H](O)CC(=O)O[C@H]1C)C[C@H](O)[C@H]2C(=O)O,.,.,.,.,.,26%
NC(=S)N/N=C1\CC(n2nnnc2-c2ccccc2Cl)C2COC1O2 (configuration not stated),-15%,20,27,7%,1%,.
CC(=O)CSc1nc2ccccc2o1,0%,57*,27*,0%,-19%,10%
CCOc1ccc(NC(=O)c2ccc3nccnc3c2)cc1,2%,62,52*,-2%,8%,-12%
O=C(Nc1ccc2c(c1)OCCO2)c1c(F)cccc1F,-5%,74*,41*,-14%,-12%,0%
CCc1nnc(NC(=O)Nc2ccc(Cl)cc2)s1,4%,52*,25*,-2%,1%,5%
COc1ccccc1-n1cnc2cc(NCc3cccs3)ccc21,-11%,44*,23*,2%,-14%,-54%
Cn1c(/C(C#N)=C/c2cccc(O)c2)nc2ccccc21,-3%,74,43*,-14%,-1%,-7%
Cc1ccc(NC(=O)CSc2ncc(-c3ccccc3)n2C(=O)c2ccccc2)cc1,8%,100*,28*,1%,-11%,-13%
O=c1[nH]c(-c2ccccn2)cc2ccccc12,-12%,52*,36*,-17%,-48%,-17%
Cc1ccccc1NC(=O)Cc1nc(-c2ccc3ccccc3c2)cs1,-4%,7,6,-5%,5%,18%
C/C(=N\O)c1ccc(N2C(=O)C3CC=C(Cl)CC3C2=O)cc1 (configuration not stated),3%,80*,37*,-1%,5%,4%
Cc1sc(N)nc1-c1ccc2c(c1)OCCO2,-2%,53*,17*,0%,-3%,-13%
COc1ccc(C2CC23N=C(c2ccccc2)OC3=O)cc1 (configuration not stated),-10%,-3,-2,-1%,-29%,-13%
SMILES,TbPYK inhibitor,Shiga inhibitor,CHX counter,LmPK inhibitor,SARS PLpro yeast,NS1 inh
O=C(CSCCO)Nc1ccc(C23CC4CC(CC(C4)C2)C3)cc1,-8%,53*,24*,4%,-13%,11%
CCc1cc2c(SCC(=O)c3ccccc3)ncnc2s1,1%,73*,45*,6%,20%,3%
COc1ccc(C2C=C3CNS(=O)(=O)C3CC2OC(=O)c2cccs2)cc1 (configuration not stated),.,-11,9,.,.,.
Cc1ccc2[nH]c(=O)c3cc(C(=O)NC(C)C)sc3c2c1,1%,-2,-4,7%,1%,3%
O=C(Nc1ccc(-n2cnnn2)cc1)c1cccc(S(=O)(=O)N2CCCC2)c1,-5%,.,.,.,0%,.
Cc1csc2ncc(C(=O)Nc3cccc(C(F)(F)F)c3)c(=O)n12,1%,-1,8,-3%,-9%,-20%
Cc1cc(C)c(NC(=O)/C(=C/c2ccccc2)c2ccccc2)c(C)c1,-8%,-8,-3,2%,-39%,-16%
COc1ccc(CCNC(=O)NC2CCCCC2)cc1,6%,18,11,-3%,5%,7%
COc1ccc(S(=O)(=O)NCCCC(=O)Nc2ccc(Sc3ccc(N)cc3)cc2)cc1,.,-6,5,.,.,.
c1nnc(NC2=NCCCCC2)s1,0%,32,22*,-3%,-3%,3%
Cc1ccc(OCCN2CCOCC2)cc1C,-3%,40,17*,-9%,-4%,9%
Cc1c(Cl)cccc1NC(=O)c1cc(-c2cccc(Cl)c2)on1,0%,.,.,.,.,.
CCN(Cc1ccccc1)C(=O)Cn1c(=O)n(-c2ccc(F)c(Cl)c2)c(=O)c2sc3ccccc3c21,-9%,.,.,.,.,.
O=C(CSC(=S)N1CCCC1)N(Cc1nnc(-c2ccccc2Cl)o1)C1CC1,0%,.,.,.,-1%,.
CC(=O)Nc1ccc(NCc2cccs2)cc1,-1%,28,12,1%,5%,4%
CSCCC(N)C(=O)O (configuration not stated),-6%,21,-1,.,.,.
CCOc1ccc(C(=O)NCC(=O)NCC(c2ccc(OC)cc2)N2CCOCC2)cc1OCC (configuration not stated),-1%,.,.,.,2%,.
O=C(Nc1ccc(F)cc1)c1nsc(Cl)c1Cl,-4%,68*,29*,?,-7%,2%
